What was measured:
Test in all cases: DAPPL (digital affinity profiling via proximity ligation, sequencing); 10 mM Tris-HCl pH 7.5, 50 mM NaCl, 1 mM DTT, 4% glycerol, room temperature, 30 min; GST-TFs on glutathione beads, 16-mer random dsDNA library, 0.1% formaldehyde crosslink after washing; high values mean tight binding
FLI1 = molecular target: T1, FLI1 (Homo sapiens, UniProt Q01543 1-452); settings: protein: recombinant; tags: N-terminal GST; dsDNA, one strand shown
T1 sequence: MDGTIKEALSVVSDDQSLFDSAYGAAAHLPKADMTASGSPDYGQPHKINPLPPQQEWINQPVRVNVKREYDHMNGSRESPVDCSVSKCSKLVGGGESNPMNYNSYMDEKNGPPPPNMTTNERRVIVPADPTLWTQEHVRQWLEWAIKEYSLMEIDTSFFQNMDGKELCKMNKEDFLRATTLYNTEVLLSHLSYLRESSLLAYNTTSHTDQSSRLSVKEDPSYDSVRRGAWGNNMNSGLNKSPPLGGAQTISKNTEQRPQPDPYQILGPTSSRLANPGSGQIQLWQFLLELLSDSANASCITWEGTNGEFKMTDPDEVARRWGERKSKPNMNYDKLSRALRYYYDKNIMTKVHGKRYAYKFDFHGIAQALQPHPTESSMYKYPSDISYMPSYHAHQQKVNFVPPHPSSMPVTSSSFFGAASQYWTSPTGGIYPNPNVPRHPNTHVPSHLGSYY
In short: (§1)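 Pools of DNA-barcoded human transcription factors, expressed in yeast as GST fusions on glutathione beads and combined with a tag-only sample, were incubated with 200 nmole of a 16-mer random double-stranded DNA library. Incubation took 30 min at room temperature in Tris/NaCl/DTT/glycerol buffer and was followed by washing, 0.1% formaldehyde crosslinking, proximity ligation (BsaI/T4 ligase, 1 h, 37 °C), PCR amplification and sequencing on an Illumina NextSeq500. Binding signal is the ratio of a hexamer's read frequency for a factor to its frequency for the tag-only sample.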

ELK1 = molecular target: T2, ELK1 (Homo sapiens, UniProt P19419 1-428); settings: protein: recombinant; tags: N-terminal GST; dsDNA, one strand shown
T2 sequence: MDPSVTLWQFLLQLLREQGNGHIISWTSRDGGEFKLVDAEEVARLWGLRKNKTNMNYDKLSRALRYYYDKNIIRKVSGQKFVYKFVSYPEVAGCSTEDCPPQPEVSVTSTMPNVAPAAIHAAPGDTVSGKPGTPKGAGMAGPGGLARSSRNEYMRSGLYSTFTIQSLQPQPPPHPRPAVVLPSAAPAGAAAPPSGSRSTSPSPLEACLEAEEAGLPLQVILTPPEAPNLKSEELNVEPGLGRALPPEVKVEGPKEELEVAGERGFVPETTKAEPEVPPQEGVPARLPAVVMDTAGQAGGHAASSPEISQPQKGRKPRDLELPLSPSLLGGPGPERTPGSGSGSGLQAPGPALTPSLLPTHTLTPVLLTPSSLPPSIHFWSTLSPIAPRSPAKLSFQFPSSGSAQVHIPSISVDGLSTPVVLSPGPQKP
In short: as §1

GABPA = molecular target: T3, GABPA (Homo sapiens, UniProt Q06546 1-454); settings: protein: recombinant; tags: N-terminal GST; dsDNA, one strand shown
T3 sequence: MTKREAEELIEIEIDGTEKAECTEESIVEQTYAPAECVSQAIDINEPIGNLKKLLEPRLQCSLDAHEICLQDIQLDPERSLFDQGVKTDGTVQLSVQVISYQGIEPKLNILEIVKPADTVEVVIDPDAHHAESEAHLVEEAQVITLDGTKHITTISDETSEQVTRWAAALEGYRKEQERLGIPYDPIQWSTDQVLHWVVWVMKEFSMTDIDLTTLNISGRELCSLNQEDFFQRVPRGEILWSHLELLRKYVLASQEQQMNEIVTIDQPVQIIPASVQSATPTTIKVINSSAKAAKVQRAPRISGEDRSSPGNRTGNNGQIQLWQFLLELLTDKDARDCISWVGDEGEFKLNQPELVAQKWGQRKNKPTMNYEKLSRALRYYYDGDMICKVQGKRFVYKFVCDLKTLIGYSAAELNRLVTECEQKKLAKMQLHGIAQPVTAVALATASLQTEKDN
In short: as §1

ERG = molecular target: T4, ERG (Homo sapiens, UniProt P11308 1-479); settings: protein: recombinant; tags: N-terminal GST; dsDNA, one strand shown
T4 sequence: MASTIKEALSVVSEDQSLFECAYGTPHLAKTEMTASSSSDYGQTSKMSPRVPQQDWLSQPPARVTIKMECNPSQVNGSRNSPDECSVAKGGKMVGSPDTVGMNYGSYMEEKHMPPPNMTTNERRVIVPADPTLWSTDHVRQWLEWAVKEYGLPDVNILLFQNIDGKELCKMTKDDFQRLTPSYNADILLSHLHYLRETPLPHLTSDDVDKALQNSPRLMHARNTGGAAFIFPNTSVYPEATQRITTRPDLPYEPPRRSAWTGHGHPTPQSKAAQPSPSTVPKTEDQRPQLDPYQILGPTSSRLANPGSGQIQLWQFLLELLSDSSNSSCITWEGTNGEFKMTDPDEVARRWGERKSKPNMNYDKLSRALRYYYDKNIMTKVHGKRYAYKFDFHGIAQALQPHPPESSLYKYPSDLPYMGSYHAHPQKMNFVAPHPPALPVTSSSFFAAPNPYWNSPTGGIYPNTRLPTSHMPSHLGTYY
In short: as §1

ELF1 = ELF1 (Homo sapiens, UniProt P32519 1-619); settings: protein: recombinant; tags: N-terminal GST; dsDNA, one strand shown
In short: as §1

EHF = molecular target: T5, EHF (Homo sapiens, UniProt Q9NZC4 1-300); settings: protein: recombinant; tags: N-terminal GST; dsDNA, one strand shown
T5 sequence: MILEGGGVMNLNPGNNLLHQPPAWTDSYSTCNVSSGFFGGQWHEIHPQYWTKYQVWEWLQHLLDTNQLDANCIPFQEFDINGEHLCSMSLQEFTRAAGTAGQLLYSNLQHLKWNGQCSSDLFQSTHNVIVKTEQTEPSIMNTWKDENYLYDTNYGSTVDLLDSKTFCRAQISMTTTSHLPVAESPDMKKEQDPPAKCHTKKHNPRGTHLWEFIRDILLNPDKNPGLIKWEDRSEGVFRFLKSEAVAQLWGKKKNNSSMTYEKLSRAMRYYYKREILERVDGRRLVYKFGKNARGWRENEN
In short: as §1

SPI1 = SPI1 (Homo sapiens, UniProt P17947 1-270); settings: protein: recombinant; tags: N-terminal GST; dsDNA, one strand shown
In short: as §1

SPIB = SPIB (Homo sapiens, UniProt Q01892 1-262); settings: protein: recombinant; tags: N-terminal GST; dsDNA, one strand shown
In short: as §1

ELK3 = molecular target: T6, ELK3 (Homo sapiens, UniProt P41970 1-407); settings: protein: recombinant; tags: N-terminal GST; dsDNA, one strand shown
T6 sequence: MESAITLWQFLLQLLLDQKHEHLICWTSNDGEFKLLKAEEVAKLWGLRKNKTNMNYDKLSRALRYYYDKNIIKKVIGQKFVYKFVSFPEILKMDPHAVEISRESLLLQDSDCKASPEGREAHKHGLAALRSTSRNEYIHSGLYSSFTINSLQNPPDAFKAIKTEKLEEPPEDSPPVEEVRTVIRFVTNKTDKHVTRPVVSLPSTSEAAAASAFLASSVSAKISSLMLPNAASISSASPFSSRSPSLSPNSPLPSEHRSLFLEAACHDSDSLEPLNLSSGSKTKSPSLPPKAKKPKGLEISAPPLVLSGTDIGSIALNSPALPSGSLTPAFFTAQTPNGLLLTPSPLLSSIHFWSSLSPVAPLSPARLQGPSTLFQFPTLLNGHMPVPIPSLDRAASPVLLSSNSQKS
In short: as §1

FEV = molecular target: T7, FEV (Homo sapiens, UniProt Q99581 1-238); settings: protein: recombinant; tags: N-terminal GST; dsDNA, one strand shown
T7 sequence: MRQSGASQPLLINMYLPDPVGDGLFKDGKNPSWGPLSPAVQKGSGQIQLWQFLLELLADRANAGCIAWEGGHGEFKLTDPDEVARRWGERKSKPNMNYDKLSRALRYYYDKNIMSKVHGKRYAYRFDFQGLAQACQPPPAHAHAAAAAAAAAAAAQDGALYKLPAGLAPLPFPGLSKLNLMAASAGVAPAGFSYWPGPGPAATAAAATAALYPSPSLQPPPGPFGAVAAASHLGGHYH
In short: as §1

ETV5 = ETV5 (Homo sapiens, UniProt P41161 1-510); settings: protein: recombinant; tags: N-terminal GST; dsDNA, one strand shown
In short: as §1

HSF1 = HSF1 (Homo sapiens, UniProt Q00613 1-529); settings: protein: recombinant; tags: N-terminal GST; chain copies: 3; dsDNA, one strand shown
In short: as §1

SPIC = molecular target: T8, SPIC (Homo sapiens, UniProt Q8N5J4 1-248); settings: protein: recombinant; tags: N-terminal GST; dsDNA, one strand shown
T8 sequence: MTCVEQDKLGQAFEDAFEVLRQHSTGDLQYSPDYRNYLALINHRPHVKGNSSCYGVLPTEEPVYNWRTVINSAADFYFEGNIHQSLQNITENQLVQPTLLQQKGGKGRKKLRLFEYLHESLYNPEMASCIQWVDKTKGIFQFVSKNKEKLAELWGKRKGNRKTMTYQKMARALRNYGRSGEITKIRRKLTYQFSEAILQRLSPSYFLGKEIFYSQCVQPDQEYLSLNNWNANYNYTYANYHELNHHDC
In short: as §1

ELF4 = ELF4 (Homo sapiens, UniProt Q99607 1-663); settings: protein: recombinant; tags: N-terminal GST; dsDNA, one strand shown
In short: as §1

ELK4 = molecular target: T9, ELK4 (Homo sapiens, UniProt P28324-2 1-405); settings: protein: recombinant; tags: N-terminal GST; dsDNA, one strand shown
T9 sequence: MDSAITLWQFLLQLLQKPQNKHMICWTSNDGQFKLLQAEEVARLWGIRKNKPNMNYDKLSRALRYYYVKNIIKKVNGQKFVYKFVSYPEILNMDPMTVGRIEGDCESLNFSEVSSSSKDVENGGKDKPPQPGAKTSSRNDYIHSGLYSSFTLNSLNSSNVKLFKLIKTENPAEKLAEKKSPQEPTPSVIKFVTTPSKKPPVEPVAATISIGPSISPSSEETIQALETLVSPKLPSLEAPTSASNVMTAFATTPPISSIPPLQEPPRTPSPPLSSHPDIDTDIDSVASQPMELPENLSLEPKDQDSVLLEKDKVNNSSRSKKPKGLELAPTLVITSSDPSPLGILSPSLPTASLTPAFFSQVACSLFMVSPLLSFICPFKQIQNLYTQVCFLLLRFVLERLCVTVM
In short: as §1

ETV2 = molecular target: T10, ETV2 (Homo sapiens, UniProt O00321 1-342); settings: protein: recombinant; tags: N-terminal GST; dsDNA, one strand shown
T10 sequence: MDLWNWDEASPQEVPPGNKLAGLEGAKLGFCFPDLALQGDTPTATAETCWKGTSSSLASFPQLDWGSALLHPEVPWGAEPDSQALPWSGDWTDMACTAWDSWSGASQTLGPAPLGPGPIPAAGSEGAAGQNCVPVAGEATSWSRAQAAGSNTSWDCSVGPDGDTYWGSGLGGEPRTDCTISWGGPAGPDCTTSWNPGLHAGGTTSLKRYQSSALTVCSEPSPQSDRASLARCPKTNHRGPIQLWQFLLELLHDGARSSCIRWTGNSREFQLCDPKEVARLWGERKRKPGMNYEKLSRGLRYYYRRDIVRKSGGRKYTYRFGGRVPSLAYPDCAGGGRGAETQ
In short: as §1

ELF3 = molecular target: T11, ELF3 (Homo sapiens, UniProt P78545 1-371); settings: protein: recombinant; tags: N-terminal GST; dsDNA, one strand shown
T11 sequence: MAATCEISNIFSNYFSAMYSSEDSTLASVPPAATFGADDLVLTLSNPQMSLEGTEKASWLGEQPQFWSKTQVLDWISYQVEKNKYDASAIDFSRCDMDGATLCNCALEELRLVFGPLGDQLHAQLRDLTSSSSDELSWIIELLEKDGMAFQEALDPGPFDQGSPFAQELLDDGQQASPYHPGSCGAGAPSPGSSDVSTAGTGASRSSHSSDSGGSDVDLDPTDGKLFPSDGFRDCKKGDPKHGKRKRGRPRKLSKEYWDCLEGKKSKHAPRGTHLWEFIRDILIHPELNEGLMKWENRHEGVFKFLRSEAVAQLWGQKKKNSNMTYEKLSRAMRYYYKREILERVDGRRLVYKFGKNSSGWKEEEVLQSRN
In short: as §1

CRX = CRX (Homo sapiens, UniProt O43186 1-299); settings: protein: recombinant; tags: N-terminal GST; dsDNA, one strand shown
In short: as §1

ETV1 = ETV1 (Homo sapiens, UniProt P50549 1-477); settings: protein: recombinant; tags: N-terminal GST; dsDNA, one strand shown
In short: as §1

ELF4, sequence (Q99607 whole entry): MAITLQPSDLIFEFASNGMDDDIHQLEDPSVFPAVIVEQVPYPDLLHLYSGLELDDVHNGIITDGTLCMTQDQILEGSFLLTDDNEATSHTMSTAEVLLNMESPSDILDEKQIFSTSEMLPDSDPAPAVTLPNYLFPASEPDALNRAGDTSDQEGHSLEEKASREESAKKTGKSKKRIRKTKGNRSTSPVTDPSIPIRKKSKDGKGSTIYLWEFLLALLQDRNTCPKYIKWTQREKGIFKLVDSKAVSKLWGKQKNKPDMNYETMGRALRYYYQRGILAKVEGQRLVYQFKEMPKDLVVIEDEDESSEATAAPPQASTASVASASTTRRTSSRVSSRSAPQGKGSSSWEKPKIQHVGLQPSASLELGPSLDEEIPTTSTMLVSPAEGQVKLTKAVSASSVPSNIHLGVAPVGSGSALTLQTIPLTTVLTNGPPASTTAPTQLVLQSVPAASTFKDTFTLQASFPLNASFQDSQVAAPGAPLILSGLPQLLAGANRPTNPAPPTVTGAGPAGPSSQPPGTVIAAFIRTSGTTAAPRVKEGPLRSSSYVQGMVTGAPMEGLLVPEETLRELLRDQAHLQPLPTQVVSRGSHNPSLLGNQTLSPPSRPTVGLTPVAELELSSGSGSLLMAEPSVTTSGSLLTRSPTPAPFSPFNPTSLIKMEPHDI
CRX, sequence (O43186 whole entry): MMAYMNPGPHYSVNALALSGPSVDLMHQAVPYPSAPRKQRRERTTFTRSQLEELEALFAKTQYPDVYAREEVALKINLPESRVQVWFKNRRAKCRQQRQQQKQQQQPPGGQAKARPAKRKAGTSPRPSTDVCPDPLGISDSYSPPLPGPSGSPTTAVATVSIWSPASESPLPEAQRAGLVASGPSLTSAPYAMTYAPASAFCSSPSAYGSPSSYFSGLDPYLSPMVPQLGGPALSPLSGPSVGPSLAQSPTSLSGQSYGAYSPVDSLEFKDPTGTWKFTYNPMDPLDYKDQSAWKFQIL
ETV1, sequence (P50549 whole entry): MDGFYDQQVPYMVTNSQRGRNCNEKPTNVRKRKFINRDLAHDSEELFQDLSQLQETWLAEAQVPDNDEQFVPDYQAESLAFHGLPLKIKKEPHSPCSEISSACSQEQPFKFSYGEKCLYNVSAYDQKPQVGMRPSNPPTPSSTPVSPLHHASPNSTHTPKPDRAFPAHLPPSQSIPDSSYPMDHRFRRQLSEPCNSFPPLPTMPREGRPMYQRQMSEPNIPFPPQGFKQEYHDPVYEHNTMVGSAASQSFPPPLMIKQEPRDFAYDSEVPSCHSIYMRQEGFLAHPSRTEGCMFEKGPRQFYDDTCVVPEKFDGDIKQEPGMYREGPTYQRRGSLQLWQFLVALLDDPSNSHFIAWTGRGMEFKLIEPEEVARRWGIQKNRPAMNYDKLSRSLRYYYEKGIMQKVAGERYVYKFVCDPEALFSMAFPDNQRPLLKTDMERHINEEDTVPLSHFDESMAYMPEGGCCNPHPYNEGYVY
ETV5, sequence (P41161 whole entry): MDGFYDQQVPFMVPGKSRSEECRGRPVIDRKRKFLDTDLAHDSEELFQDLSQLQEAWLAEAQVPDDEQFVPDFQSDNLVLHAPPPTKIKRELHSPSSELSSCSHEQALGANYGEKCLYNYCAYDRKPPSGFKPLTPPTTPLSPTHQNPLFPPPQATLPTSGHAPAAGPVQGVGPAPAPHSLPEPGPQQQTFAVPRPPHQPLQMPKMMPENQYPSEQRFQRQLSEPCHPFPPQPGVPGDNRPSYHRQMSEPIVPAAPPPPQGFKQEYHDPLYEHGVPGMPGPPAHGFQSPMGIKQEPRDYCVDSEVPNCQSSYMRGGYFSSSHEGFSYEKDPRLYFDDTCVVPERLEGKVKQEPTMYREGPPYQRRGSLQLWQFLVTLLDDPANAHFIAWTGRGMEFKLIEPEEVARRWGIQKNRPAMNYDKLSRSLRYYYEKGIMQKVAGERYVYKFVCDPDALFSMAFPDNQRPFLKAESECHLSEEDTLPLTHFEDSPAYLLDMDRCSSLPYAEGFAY
HSF1, sequence (Q00613 whole entry): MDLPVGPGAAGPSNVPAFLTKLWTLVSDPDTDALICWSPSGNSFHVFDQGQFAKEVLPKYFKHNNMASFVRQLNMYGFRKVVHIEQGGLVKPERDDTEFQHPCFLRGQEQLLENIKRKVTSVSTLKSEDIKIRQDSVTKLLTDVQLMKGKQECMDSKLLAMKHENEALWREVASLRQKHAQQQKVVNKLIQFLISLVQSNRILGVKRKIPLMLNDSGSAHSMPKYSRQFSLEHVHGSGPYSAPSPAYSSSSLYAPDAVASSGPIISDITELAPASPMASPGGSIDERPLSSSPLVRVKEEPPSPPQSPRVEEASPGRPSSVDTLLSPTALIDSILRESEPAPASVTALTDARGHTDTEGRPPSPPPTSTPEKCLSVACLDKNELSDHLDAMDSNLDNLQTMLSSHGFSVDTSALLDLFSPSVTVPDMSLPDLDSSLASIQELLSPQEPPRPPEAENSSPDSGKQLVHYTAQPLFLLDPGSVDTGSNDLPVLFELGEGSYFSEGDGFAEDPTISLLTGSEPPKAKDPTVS
ELF1, sequence (P32519 whole entry): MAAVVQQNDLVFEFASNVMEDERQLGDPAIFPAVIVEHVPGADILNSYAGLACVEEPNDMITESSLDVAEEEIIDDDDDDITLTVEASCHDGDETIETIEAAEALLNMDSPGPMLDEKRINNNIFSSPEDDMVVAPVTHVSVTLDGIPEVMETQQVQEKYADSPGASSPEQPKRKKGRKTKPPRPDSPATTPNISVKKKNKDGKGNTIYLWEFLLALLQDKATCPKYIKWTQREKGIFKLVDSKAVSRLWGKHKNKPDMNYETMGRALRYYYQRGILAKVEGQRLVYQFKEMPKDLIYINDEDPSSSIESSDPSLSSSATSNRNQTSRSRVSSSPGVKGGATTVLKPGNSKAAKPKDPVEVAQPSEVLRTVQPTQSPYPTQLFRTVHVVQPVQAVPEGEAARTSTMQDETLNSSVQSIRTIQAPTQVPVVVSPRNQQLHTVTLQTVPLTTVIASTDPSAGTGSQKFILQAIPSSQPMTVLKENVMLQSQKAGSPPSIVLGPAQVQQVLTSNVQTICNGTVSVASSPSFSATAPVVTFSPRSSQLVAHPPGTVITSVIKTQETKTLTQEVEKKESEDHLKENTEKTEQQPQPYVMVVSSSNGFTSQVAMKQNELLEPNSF
SPIB, sequence (Q01892 whole entry): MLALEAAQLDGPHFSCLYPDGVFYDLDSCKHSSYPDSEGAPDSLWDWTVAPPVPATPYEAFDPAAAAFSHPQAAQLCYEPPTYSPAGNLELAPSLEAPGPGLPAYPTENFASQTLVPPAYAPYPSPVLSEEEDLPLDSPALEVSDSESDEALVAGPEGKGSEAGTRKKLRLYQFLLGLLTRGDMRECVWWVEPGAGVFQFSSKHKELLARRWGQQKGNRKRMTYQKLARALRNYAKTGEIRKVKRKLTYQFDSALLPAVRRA

Sequence: ATCCTT
- binding signal (FLI1): 1.72 fold enrichment (6-mer frequency, TF over GST control)
- binding signal (ELK1): 1.62 fold enrichment (6-mer frequency, TF over GST control)
- binding signal (GABPA): 1.64 fold enrichment (6-mer frequency, TF over GST control)
- binding signal (ERG): 1.78 fold enrichment (6-mer frequency, TF over GST control)
- binding signal (ELF1): 1.6 fold enrichment (6-mer frequency, TF over GST control)
- binding signal (EHF): 1.68 fold enrichment (6-mer frequency, TF over GST control)
- binding signal (SPI1): 1.7 fold enrichment (6-mer frequency, TF over GST control)
- binding signal (SPIB): 1.67 fold enrichment (6-mer frequency, TF over GST control)
- binding signal (ELK3): 1.68 fold enrichment (6-mer frequency, TF over GST control)
- binding signal (FEV): 1.64 fold enrichment (6-mer frequency, TF over GST control)
- binding signal (ETV5): 1.67 fold enrichment (6-mer frequency, TF over GST control)
- binding signal (HSF1): 1.98 fold enrichment (6-mer frequency, TF over GST control)
- binding signal (SPIC): 1.74 fold enrichment (6-mer frequency, TF over GST control)
- binding signal (ELF4): 1.7 fold enrichment (6-mer frequency, TF over GST control)
- binding signal (ELK4): 1.77 fold enrichment (6-mer frequency, TF over GST control)
- binding signal (ETV2): 1.57 fold enrichment (6-mer frequency, TF over GST control)
- binding signal (ELF3): 1.47 fold enrichment (6-mer frequency, TF over GST control)
- binding signal (CRX): 2.37 fold enrichment (6-mer frequency, TF over GST control)
- binding signal (ETV1): 1.67 fold enrichment (6-mer frequency, TF over GST control)
